# A selection: hits, their analogues and other compounds. The true share with any hit is near 6.6%.
# MCF10A rereplic: inducers of DNA re-replication in MCF 10A breast cells. MCF 10A DNA re-replication, Hoechst nuclear intensity, 48 h. Potency, µM (series often up to 46.1 µM), without a hit: at the highest dose activity, positive = re-replication, actives largely listed as activators. actives 2.9% (n = 350,000). AID 624296; further: % of control where 0% means no effect; nearly all actives have a fitted effect of over 50% in size
# KB-V1 cytotox: KB-V1 MDR subline cytotoxicity; actives 3.4% (n = 400,000); KB-V1 MDR cells viability, CellTiter-Glo, 72 h; AID 1347076; Potency, µM (doses to about 46.1 µM), most hits filed as cytotoxic; further: on the % scale 0 is the no-effect control and ±100 the full control effect; nearly all actives have a fitted effect of over 60% in size
#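 Cytotoxicity via CellTiter-Glo luminescence after 72 h compound exposure at 37 degrees C. Cells: drug-selected KB-V1 line, DMEM phenol-red free plus 10% FBS. Compounds tested at multiple concentrations; normalized data fitted to concentration-effect curves.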
# KB-3-1 tox: KB-3-1 parental cell cytotoxicity; KB-3-1 viability, CellTiter-Glo ATP luminescence, 72 h; Potency, µM (titrated, usually from 46.1 µM), hits mostly cytotoxic; actives 1.4% (n = 400,000); AID 1347075; further: on the % scale 0 is the no-effect control and ±100 the full control effect; nearly all actives have a fitted effect of over 60% in size
#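 Luminescent ATP read-out (CellTiter-Glo) measures survival of drug-naive KB-3-1 cells after 72 h compound exposure at 37 °C. Titration series was screened from lowest to highest concentration, with DMSO vehicle plates as background controls.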
# RGS4 inhibitor: human RGS4 inhibition. actives 0.039% (n = 390,000). P49798. Potency, µM (top dose mostly 114 µM), for the others: at the top dose activity change, negative = inhibition, actives largely listed as inhibitors. AID 504845. Transcreener GDP fluorescence polarization, RGS4-accelerated GTP hydrolysis; further: on the % scale 0 is the no-effect control and ±100 the full control effect; nearly all actives have a fitted effect of over 75% in size
# Target sequence (P49798 whole entry, looked up): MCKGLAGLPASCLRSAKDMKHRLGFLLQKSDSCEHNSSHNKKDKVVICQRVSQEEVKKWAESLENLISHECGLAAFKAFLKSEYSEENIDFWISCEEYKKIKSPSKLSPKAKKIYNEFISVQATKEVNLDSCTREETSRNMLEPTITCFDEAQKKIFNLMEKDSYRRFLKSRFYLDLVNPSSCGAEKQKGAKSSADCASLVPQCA
#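 MLSMR compounds (23 nl, pin-transferred) preincubated 10 min at room temperature with a 500nM (2x) first reagent, then RGS4 at 900nM (2x) plus Transcreener GDP mix added; fluorescence polarization (620/688 nm) read before and after 90 min at 30 °C.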
# SW480 rerep: inducers of DNA re-replication in SW480 colon cancer cells. AID 624297. Potency, µM (top dose mostly 46.1 µM), inactives show top-dose re-replication activation, most hits filed as activators. SW480 DNA re-replication, Hoechst DNA content imaging, 48 h. actives 1.8% (n = 340,000); further: % of control where 0% means no effect; nearly all actives have a fitted effect of over 55% in size
#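 Image-based read-out: total Hoechst fluorescence of nuclei (405 nm excitation, 500-530 nm emission), with hits raising the fraction of high-intensity nuclei. SW480 colon cells incubated 48 hr with compounds at 37 C.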
# PTAP TSG101 blk: blocks PTAP/TSG101 interaction to inhibit HIV-1 budding; 340,000 tested, under 10 active; Fluorescence polarization, FITC-PTAP peptide / Tsg101 binding; Potency, µM (highest dose often 115 µM), inactives show top-dose activity change, negative = inhibition, usual class: inhibitors; AID 493005; active means well fitted inhibition curve with a large enough effect in the main read-out, with a control signal flat, not every such curve was filed as active; inconclusive means small, poorly fitted or top-dose-only effect, or effect the other way, or a change in a side signal; inactive means no such curve, though single readings can be large or run the other way; further: % of control where 0% means no effect
# Target sequence (Q99816 whole entry, looked up): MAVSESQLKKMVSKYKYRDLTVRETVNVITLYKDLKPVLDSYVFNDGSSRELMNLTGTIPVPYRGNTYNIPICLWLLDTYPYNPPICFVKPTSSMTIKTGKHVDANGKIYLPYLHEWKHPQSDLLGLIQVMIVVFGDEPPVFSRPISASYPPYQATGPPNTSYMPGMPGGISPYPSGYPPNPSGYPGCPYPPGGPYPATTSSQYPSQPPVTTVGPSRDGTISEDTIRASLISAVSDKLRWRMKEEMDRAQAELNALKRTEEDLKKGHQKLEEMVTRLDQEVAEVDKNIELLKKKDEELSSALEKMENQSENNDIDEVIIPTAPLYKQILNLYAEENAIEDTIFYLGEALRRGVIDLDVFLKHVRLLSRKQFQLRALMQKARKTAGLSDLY
#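 Fluorescence polarization binding of Tsg101 binding domain (10 uM final) to FITC-labeled PTAP peptide (50 nM final) in HEPES pH 7.5 buffer with NaCl, Tween 20, EDTA, TCEP. Compounds added before peptide; binding 20 min at RT.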
# Numbers without * were called inactive; i = inactive; ? = inconclusive; . = no result given; ! = repeats disagree; [ ] = remark or other dose. Unless noted, the call rests on the fitted dose curve; in most records, active means well fitted curve in the direction sought with a large enough effect; inconclusive means small, poorly fitted or top-dose-only effect, or another doubt; inactive means no such curve, though single readings can be large; an effect the other way counts as inactive or inconclusive. Potency means the concentration at half of the fitted maximal effect.
SMILES,MCF10A rereplic,KB-V1 cytotox,KB-3-1 tox,RGS4 inhibitor,SW480 rerep,PTAP TSG101 blk
Cn1c(Cc2ccccc2)nnc1SCC(=O)N1CCN(c2ccccc2)CC1,?,i,?,-22%,11%,-2%
Cc1ccc(C)c(CN2C(=O)C3(c4ccccc42)N(c2ccc(Cl)cc2)C(=O)CS3(=O)=O)c1 (centres undefined),.,i,i,9%,.,.
c1ccc(CN2CCN(c3nc(NCc4ccco4)c4ccccc4n3)CC2)cc1,?,3.7µM*,?,-15%,?,-2%
O=C(NN=Cc1cc(Cl)ccc1[N+](=O)[O-])c1ccco1,0%,15µM*,i,13%,-4%,-1%
Cc1cc2ncn(-c3ncnc4scc(-c5ccccc5)c34)c2cc1C,24%,4.1µM*,i,-36%,-1%,-3%
CC1CC(C)CN(C(=O)CNS(=O)(=O)c2ccc(Br)s2)C1 (centres undefined),-10%,i,i,1%,19%,-5%
COc1ccc(CCNC(=O)CN(c2cc(OC)ccc2OC)S(=O)(=O)c2ccccc2)cc1,-6%,23µM*,i,?,-78%,-9%
CCCCC(Sc1nc2cc3c(cc2c(=O)n1CCCC(=O)NCc1ccc(OC)cc1)OCO3)C(=O)OCC (centres undefined),.,.,.,17%,.,.
Cc1ccc(Sc2nc(-c3ccccc3)nnc2C(F)(F)F)cc1,8.2µM*,i,i,4%,?,-4%
CC1C/C(=C/c2ccncc2)C(=O)/C(=C/c2ccncc2)C1 (centres undefined),0.46µM*,i,?,?,?,0%
COc1ccc(Nc2nc3ccccc3n3c(N)nnc23)cc1,.,i,i,12%,.,.
COc1ccc(NCc2cc3cc(OC)ccc3[nH]c2=O)cc1,-7%,18µM*,i,-13%,26%,-5%
O=C(N/N=C/c1ccc([N+](=O)[O-])o1)c1cc(-c2ccncc2)nc2ccccc12,5µM*,?,?,17%,?,-1%
CCCCOC(=O)Nc1ccc(S(=O)(=O)Nc2ccc([N+](=O)[O-])cc2)cc1,15%,21µM*,i,-33%,?,2%
CSCCC(NS(=O)(=O)c1ccc(Cl)cc1)C(=O)OCc1c(Cl)cccc1Cl (centres undefined),16µM*,7.3µM*,?,12%,?,0%
COCCCn1c(SCC(=O)Nc2ccc(C)cc2)nc2ccccc2c1=O,?,?,i,0%,-1%,-6%
COc1ccc(CCNC(=O)Cn2c(=O)n(-c3cc(OC)c(OC)c(OC)c3)c(=O)c3ccccc32)cc1OC,.,?,i,14%,.,.
Cn1c(SCC(=O)N2CCN(c3ccccc3)CC2)nnc1-c1cc2ccccc2o1,1%,i,23µM*,20%,-1%,-4%
N#CCc1c(C#N)c(N)nc(N2CCN(c3ccc(F)cc3)CC2)c1C#N,?,12µM*,?,-34%,-3%,-2%
FC(F)C(F)(F)Oc1cccc(Nc2nccn3c(-c4ccc5ccccc5c4)cnc23)c1,.,10µM*,?,.,.,.
CCCCCCCCCCCCCCCCC(C(=O)O)C(O)(CC(=O)O)C(=O)O (centres undefined),30µM*,.,.,.,0%,.
COc1ccc(-c2cc(-c3ccc(Cl)cc3)c(C#N)c(SCC(=O)O)n2)cc1,16µM*,i,i,-25%,-61%,-8%
CCc1ccccc1NC(=O)CSc1nc2c(oc3ccccc32)c(=O)n1-c1ccccc1,.,i,i,6%,.,.
Cc1cnc(CNC(=O)c2ccc3oc(C(C)C)nc3c2)[nH]1,-12%,?,i,38%,-26%,-8%
c1nc(N2CCC(N3CCCC3)CC2)c2cc(-c3ccc4c(c3)OCO4)ccc2n1,.,i,i,.,.,.
SMILES,MCF10A rereplic,KB-V1 cytotox,KB-3-1 tox,RGS4 inhibitor,SW480 rerep,PTAP TSG101 blk
Cc1ccc2cc(C#N)c(NCCNC(=O)C3CC3)nc2c1C,?,3.7µM*,?,-21%,?,-3%
Cc1cc(C)c(S(=O)(=O)n2ccc3ccccc32)c(C)c1,?,?,23µM*,15%,19%,-10%
COc1ccc(Cl)cc1/C=N/NC(=O)c1c(-c2ccccc2)noc1C,7%,i,i,-11%,2%,-2%
C=CCNc1nc(-c2cccc(OC)c2O)nc2ccccc12,23µM*,i,i,10%,4%,-3%
CN(C)c1ccc(/C=C/c2c(F)cnc3ccccc23)cc1,.,?,9.2µM*,.,.,.
O=C(CN1CCOCC1)Nc1ccc(Oc2ccccc2)cc1,?,i,i,-23%,-4%,-5%
CC(NC(=S)NC1CCCCC1)c1ccc(C(C)(C)C)cc1 (centres undefined),5.8µM*,12µM*,?,9%,29%,-7%
CCOC(=O)/C(=C\C=C1/Sc2ccccc2N1CC)C(C)=O,8%,5.2µM*,i,-24%,0%,?
CCCCCCCCCCCCC(O)C(=O)O (centres undefined),.,.,.,50%[56.9 µM],.,.
COc1ccccc1CCNC(=O)C(=O)NCC1OCCN1S(=O)(=O)c1ccc(Br)cc1 (centres undefined),?,i,i,18%,7%,-2%
CCc1ccc(NC(=O)[C@H](Cc2c[nH]c3ccccc23)NC(=O)[C@@H]2Cc3ccccc3CN2)cc1,18µM*,?,5.2µM*,-4%,16µM*,-4%
CCc1ccc2oc(C(=O)NCc3ccncc3)c(C)c2c1,5%,12µM*,?,-13%,-12%,-3%
COc1ccccc1NC(=O)C1CCCN(c2nc(C)cc(C)n2)C1 (centres undefined),7%,?,i,3%,-6%,-7%
COc1ccc(NC(=O)Cn2cnc3ccc(S(=O)(=O)N4CCC(C)CC4)cc3c2=O)cc1Cl,.,i,i,10%,.,.
CCCC(=O)Nc1nc(C)c(-c2csc(Nc3ccccc3OC)n2)s1,9%,i,i,?,-2%,2%
O=C(/C(=C/c1ccc(Cl)cc1)c1nc2ccccc2[nH]1)c1ccccc1,6.5µM*,?,5.2µM*,-6%,5.2µM*,-4%
COc1ccccc1/C=C1\C=Cc2ccccc21,.,i,i,.,.,.
O=C(CN1C(=O)CCSc2ccc(S(=O)(=O)N3CCCC3)cc21)Nc1cccc(F)c1,.,.,.,-27%,.,.
COc1ccc(S(=O)(=O)N(CC(=O)Nc2ccc(F)c(Cl)c2)c2ccc(C)cc2)cc1OC,.,?,?,1%,.,.
